Screening data (PubChem)
MARV entry inh: qHTS for inhibitors of binding or entry into cells for Marburg Virus; AID 540276, 2011; 300,000 tested, 1.8% active; Marburg virus pseudotyped entry inhibition, cell reporter; Potency, µM (top dose mostly 37.8 µM), actives largely listed as inhibitors; calls by dose curve; tested in HEK293 cells
FMDV inh: High Throughput Screening for Foot and Mouth Disease Virus Antivirals; FMDV antiviral cell-based qHTS; Potency, µM (series often up to 57.9 µM), hits mostly inhibitors; 410,000 tested, 1.2% active; AID 1159524, 2015; calls by dose curve; tested in HEK293T cells; note: read-out not given here; nearly all actives have a fitted effect of over 45% in size
HCMV antiviral: qHTS Assay for inhibitors of the human cytomegalovirus (HCMV) | HFF cells, HCMV-luciferase reporter, 72 h; stronger effect = lower value | 410,000 tested, 4.5% active | activity change, negative = inhibition, % at 57.5 µM; in the data active = activity change below about -60%; inconclusive = no clear call, values can overlap the other calls; inactive = above about -39%
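Cell-based, HFFs, 1000 cells/well, 16 h 37C; cpds in DMSO + HCMV-luc, MOI 1 PFU/cell; 72 h 37C; OneGlo luminescence after 5 min RT; norm. to buffer vs Salinomycin 10uM.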
LASV entry inh: qHTS for Inhibitors of binding or entry into cells for Lassa Virus. Potency, µM (series often up to 37.9 µM), usual class: inhibitors. Lassa virus pseudotype entry inhibition, cell reporter. 300,000 tested, 1.2% active; calls by dose curve; tested in HEK293 cells; note: nearly all actives have a fitted effect of over 50% in size
Large screens that a line does not name were inactive. A selection: hits, their analogues and other compounds. The true share with any hit is near 6.2%.

Cc1ccc(-c2nc(N=Nc3ccc(O)cc3)n[nH]2)cc1	HCMV antiviral -100.2, LASV entry inh inconclusive
COc1ccc(OCC(=O)OC(C)CN2CCOCC2)cc1 (centres undefined)	none
CCS(=O)(=O)N(CC(=O)Nc1cccc2ccccc12)c1ccc(OC)cc1	none
COc1ccc(F)cc1-c1cc(NC=O)c2ncc(-c3cccc(C(=O)N(C)C)c3)n2c1	FMDV inh inconclusive (no result: MARV entry inh, LASV entry inh)
Cc1ccc(/C=C2\SC(=S)N(CC3CCCO3)C2=O)o1 (centres undefined)	HCMV antiviral -85
O=C(Nc1ccc(Cl)cc1)Nc1ccc(Cl)c(Cl)c1	HCMV antiviral -98 (no result: MARV entry inh, LASV entry inh)
CCCCCC1CCC(c2ccc(C(N)=O)cc2)CC1 (centres undefined)	MARV entry inh inconclusive
COc1cc(-c2nc3cc(C)ccn3c2NC2CCCCC2)ccc1-c1ccc(C(C)=O)cc1	FMDV inh inconclusive, HCMV antiviral -94 (no result: MARV entry inh, LASV entry inh)
CCOC(=O)N1CCN(C(=O)C2CCCN(S(=O)(=O)c3ccc(C)cc3)C2)CC1 (centres undefined)	HCMV antiviral -61
O=C(Nc1ccccc1)Nc1ccccc1Br	LASV entry inh inconclusive
Cc1ccc(-c2csc(=Nc3ccccc3)n2CCCO)cc1	FMDV inh 32µM
CCS(=O)(=O)c1ncc(Cl)c(C(=O)NCc2ccccc2)n1	MARV entry inh inconclusive, FMDV inh inconclusive, HCMV antiviral -100.0, LASV entry inh inconclusive
C=CCn1c(=NC(=O)c2cccc(N3C(=O)CCC3=O)c2)sc2cccc(OC)c21	none
CCCNC(=O)c1onc(CSc2nc3ccccc3[nH]2)c1C(=O)NCCC	none (no result: MARV entry inh, LASV entry inh)
C#Cc1cccc(Nc2nc(NCCOC)nc3ccsc23)c1	FMDV inh inconclusive (no result: MARV entry inh, LASV entry inh)
CCC1=Nc2cc(C(=O)NCCc3ccccc3)ccc2Sc2ccc(Cl)cc21	LASV entry inh inconclusive
CCOc1ccc(Cc2onc3c2C(=O)CCC3)cc1OCC	HCMV antiviral -89
O=[N+]([O-])c1cc([N+](=O)[O-])c(Oc2cc(Cl)cc(Cl)c2)cc1NN1CCCCC1	HCMV antiviral -78.1 (no result: MARV entry inh, LASV entry inh)
C=C1C(=O)[C@]23C[C@H]1CCC2[C@]1(C)C(=O)CC[C@@](C)(C(=O)O)C1C[C@@H]3O (some centres undefined)	FMDV inh 35.5µM (no result: MARV entry inh, LASV entry inh)
CCC(C)n1cnc2c(c1=O)c1nc3ccccc3nc1n2Cc1ccc(OC)cc1 (centres undefined)	HCMV antiviral -75
CCCS(=O)(=O)c1nc(S(=O)(=O)c2ccc(C)cc2)c(N(CC)CC)s1	HCMV antiviral inconclusive
Cc1cc(=O)oc(C)c1C(=O)Nc1ccccc1F	none
CCOC(=O)c1cccc(NC(=O)c2ccc3nc(C(C)C)oc3c2)c1	LASV entry inh inconclusive (no result: MARV entry inh)
CCCOc1ccccc1/C=C1\SC(N2CCCCC2)=NC1=O	MARV entry inh inconclusive, HCMV antiviral -81.9, LASV entry inh inconclusive
O=C1CCCN2N=C(SCC(=O)Nc3cccc(Cl)c3)SC2=N1	HCMV antiviral -81
COc1ccc2nc(N3C(=O)/C(=C/c4ccccc4)NC3=S)sc2c1	LASV entry inh inconclusive
O=C(CC(SCCO)c1ccc2c(c1)OCO2)c1cccs1 (centres undefined)	MARV entry inh inconclusive
COc1ccc(C(C)=O)cc1CSc1nnc(Nc2ccccc2C)s1	HCMV antiviral -62
CC(C)(C)c1cc(/C=C2\NC(=O)NC2=O)cc(C(C)(C)C)c1O	HCMV antiviral -83 (no result: MARV entry inh, LASV entry inh)
CCOC(=O)c1c(-c2ccccc2)oc2ccc(N(C(C)=O)S(=O)(=O)c3cc(C)ccc3C)cc12	HCMV antiviral -106.0
O=C(Cc1ccc(Cl)cc1)Nc1ccc2oc(=O)ccc2c1	HCMV antiviral -64
S=c1[nH]c2nc(Cl)c(Cl)nc2[nH]1	none (no result: MARV entry inh, LASV entry inh)
COC(=O)C(Cc1ccccc1)N1CCS(=O)(=O)CC1 (centres undefined)	HCMV antiviral -69
COC(CNC(=O)c1c[nH]c2ccc(S(=O)(=O)N3CCOCC3)cc2c1=O)OC	none (no result: MARV entry inh, LASV entry inh)
CN1NC(=O)c2ccccc2NC1=S	HCMV antiviral -61 (no result: MARV entry inh, FMDV inh, LASV entry inh)
Cc1[nH]c2ccc(-c3n[nH]c(=S)n3C)cc2c1C	HCMV antiviral inconclusive (no result: FMDV inh)
Cc1cc2c(=O)n(C)c(SCC(=O)Nc3ccccc3)nc2s1	HCMV antiviral -61 (no result: LASV entry inh)
CCCCOc1cccc(C(=O)Nc2ccc(S(=O)(=O)Nc3nnc(CC)s3)cc2)c1	none (no result: MARV entry inh, LASV entry inh)
CCN(CC)CCCNc1nc(-c2ccccc2)nc2ccccc12	MARV entry inh 16µM, HCMV antiviral inconclusive, LASV entry inh inconclusive (no result: FMDV inh)
CCC(=O)Nc1ccc(NC(=O)c2ccccc2)nc1	none (no result: MARV entry inh, LASV entry inh)
Cc1cccc(C)c1Nc1nnc(SCc2cn3cccc(C)c3n2)s1	HCMV antiviral -70 (no result: LASV entry inh)
COc1ccc(CN(C)CC2CCCN(CCc3ccc(F)cc3)C2)cc1OC (centres undefined)	none (no result: MARV entry inh, LASV entry inh)
CC1(C)Nc2ccccc2C(=O)N1c1ccc(Br)cc1	LASV entry inh inconclusive
CC(=O)C(Sc1ccc2nnc(-c3ccncc3)n2n1)C(C)=O	HCMV antiviral -62 (no result: MARV entry inh, LASV entry inh)
CN1CCN(c2ccccc2NC(=O)c2ccc(-c3ccc(Br)cc3)o2)CC1	MARV entry inh inconclusive (no result: HCMV antiviral)
CC(C)(C)NC(=O)CN(C(=O)c1ccc(CN2CCOCC2)o1)c1ccc2c(c1)OCCO2	none
Oc1cccc(C(Nc2nccs2)c2ccc3cccnc3c2O)c1 (centres undefined)	MARV entry inh inconclusive, HCMV antiviral -93, LASV entry inh inconclusive
NS(=O)(=O)c1ccc(N/N=C/c2ccc(O)cc2O)c([N+](=O)[O-])c1	HCMV antiviral -78.3 (no result: MARV entry inh, LASV entry inh)
CCOc1ccccc1CNC(=O)Cn1nc(C)c2c(C)n(-c3ccc(C)cc3)nc2c1=O	FMDV inh 16µM (no result: MARV entry inh, HCMV antiviral, LASV entry inh)
COc1ccc(C(=O)N/N=C/c2ccc(OC)c(COc3ccc(F)cc3)c2)cc1	MARV entry inh inconclusive
COc1ccc(NC(=O)c2ccc(-c3ccc(F)cc3)o2)cc1OC	FMDV inh inconclusive (no result: MARV entry inh, LASV entry inh)
COc1ccc(-c2nc(CN3CCC(C(=O)NC4CCN(Cc5ccccc5)CC4)CC3)c(C)o2)cc1OC	none (no result: MARV entry inh, LASV entry inh)
C=CCNc1nc(N)c(C(=C(C#N)C#N)c2ccc(Br)cc2)s1	MARV entry inh inconclusive, FMDV inh 5.62µM, HCMV antiviral inconclusive, LASV entry inh inconclusive
COC1=CC(=O)C(O)=C/C1=C\C=C\c1ccccc1	FMDV inh 40µM (no result: MARV entry inh, HCMV antiviral, LASV entry inh)
Cc1ccc(S(=O)(=O)NC(CC(C)C)C(=O)N2CCCC2)cc1 (centres undefined)	none
COc1cccc(OC)c1C(=O)NCCc1ccccc1	none (no result: MARV entry inh, LASV entry inh)
CC1CCCC(C)N1C(=O)Cn1c(SCC(=O)NCc2ccc3c(c2)OCO3)nc2ccccc21 (centres undefined)	HCMV antiviral -68
